Data on eight sequences can be found in paper PMC7862700, “An all-to-all approach to the identification of sequence-specific readers for epigenetic DNA modifications on cytosine”.

What all share (test): DAPPL (digital affinity profiling via proximity ligation, sequencing); 10 mM Tris-HCl pH 7.5, 50 mM NaCl, 1 mM DTT, 4% glycerol, room temperature, 30 min; GST-TFs on glutathione beads, 16-mer random dsDNA library, 0.1% formaldehyde crosslink after washing; high values mean tight binding
Holding throughout (conditions): protein: recombinant; tags: N-terminal GST; dsDNA, one strand shown

The target of one test is T1, ERF (Homo sapiens, UniProt P50548 1-548).
T1 sequence: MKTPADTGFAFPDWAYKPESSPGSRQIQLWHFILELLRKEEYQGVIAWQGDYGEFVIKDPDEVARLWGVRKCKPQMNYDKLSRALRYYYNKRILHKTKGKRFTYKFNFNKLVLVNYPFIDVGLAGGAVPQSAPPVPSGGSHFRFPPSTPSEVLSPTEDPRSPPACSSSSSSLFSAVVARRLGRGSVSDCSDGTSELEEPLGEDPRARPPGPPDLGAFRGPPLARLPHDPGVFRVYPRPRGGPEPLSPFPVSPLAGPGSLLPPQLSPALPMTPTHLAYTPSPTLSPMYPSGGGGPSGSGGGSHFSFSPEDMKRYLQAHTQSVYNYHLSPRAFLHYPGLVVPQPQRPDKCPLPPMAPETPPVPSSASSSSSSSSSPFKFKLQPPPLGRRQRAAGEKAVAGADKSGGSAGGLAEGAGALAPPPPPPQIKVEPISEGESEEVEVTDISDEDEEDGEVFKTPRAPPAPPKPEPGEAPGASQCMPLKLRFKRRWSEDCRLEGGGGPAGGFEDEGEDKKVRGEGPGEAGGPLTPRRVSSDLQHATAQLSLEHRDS
Put shortly: (§1)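 A tag-only sample was pooled with DNA-barcoded human transcription factors that had been expressed in yeast as GST fusions and captured on glutathione beads. The pools were incubated for 30 min at room temperature with 200 nmole of a random double-stranded 16-mer DNA library in Tris/NaCl/DTT/glycerol buffer, then washed, crosslinked with 0.1% formaldehyde, proximity-ligated (BsaI/T4 ligase, 1 h, 37 °C), PCR-amplified and sequenced on an Illumina NextSeq500. Binding signal is each hexamer's read frequency for a factor divided by its frequency for the tag-only sample.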

For another test, the target named is T2, ETV3L (Homo sapiens, UniProt Q6ZN32 1-361).
T2 sequence: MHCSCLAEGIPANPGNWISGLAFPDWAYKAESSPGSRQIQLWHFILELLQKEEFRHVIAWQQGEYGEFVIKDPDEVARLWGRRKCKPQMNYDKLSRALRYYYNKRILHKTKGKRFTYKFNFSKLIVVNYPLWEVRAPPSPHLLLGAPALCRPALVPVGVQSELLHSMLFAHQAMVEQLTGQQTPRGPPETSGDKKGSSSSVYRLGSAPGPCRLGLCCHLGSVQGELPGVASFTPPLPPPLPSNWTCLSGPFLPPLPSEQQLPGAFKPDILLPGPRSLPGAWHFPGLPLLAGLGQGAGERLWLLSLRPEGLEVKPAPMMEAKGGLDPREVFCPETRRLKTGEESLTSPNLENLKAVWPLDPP
Put shortly:
as §1

A further test addresses T3, ETS2 (Homo sapiens, UniProt P15036 1-469).
T3 sequence: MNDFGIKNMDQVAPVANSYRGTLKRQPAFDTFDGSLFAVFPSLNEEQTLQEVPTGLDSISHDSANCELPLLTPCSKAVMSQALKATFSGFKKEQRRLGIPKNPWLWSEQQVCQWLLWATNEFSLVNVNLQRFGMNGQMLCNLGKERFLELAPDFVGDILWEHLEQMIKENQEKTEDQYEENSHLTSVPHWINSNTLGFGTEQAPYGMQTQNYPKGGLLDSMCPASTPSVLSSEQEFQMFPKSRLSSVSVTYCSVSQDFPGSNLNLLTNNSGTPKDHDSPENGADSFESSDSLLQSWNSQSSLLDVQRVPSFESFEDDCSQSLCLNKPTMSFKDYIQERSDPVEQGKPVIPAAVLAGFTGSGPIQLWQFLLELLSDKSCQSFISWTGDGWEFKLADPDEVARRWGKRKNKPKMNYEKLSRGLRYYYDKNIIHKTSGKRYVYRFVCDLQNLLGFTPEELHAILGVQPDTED
Put shortly: as §1

The target of another test is T4, SPDEF (Homo sapiens, UniProt O95238 1-335).
T4 sequence: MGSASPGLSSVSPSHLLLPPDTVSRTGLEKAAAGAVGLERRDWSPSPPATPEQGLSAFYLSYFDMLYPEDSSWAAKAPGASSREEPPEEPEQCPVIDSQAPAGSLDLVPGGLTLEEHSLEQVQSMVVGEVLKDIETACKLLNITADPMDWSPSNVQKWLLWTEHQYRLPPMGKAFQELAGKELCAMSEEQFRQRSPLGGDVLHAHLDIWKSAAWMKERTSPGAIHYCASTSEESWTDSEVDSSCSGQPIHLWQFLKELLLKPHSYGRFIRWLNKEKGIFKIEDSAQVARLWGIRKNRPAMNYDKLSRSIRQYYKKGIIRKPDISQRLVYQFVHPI
Put shortly: as §1

The target in another test is T5, ETV7 (Homo sapiens, UniProt Q9Y603 1-341).
T5 sequence: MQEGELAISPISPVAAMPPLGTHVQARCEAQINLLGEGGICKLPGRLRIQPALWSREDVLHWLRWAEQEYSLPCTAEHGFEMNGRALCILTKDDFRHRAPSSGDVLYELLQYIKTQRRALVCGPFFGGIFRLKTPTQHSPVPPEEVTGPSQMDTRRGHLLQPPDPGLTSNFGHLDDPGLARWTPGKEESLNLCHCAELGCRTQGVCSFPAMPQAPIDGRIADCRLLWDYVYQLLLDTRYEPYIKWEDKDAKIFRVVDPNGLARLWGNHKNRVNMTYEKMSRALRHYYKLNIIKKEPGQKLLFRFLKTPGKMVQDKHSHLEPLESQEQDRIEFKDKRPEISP
Put shortly:
as §1

A further test addresses T6, ETV3 (Homo sapiens, UniProt P41162-2 1-143).
T6 sequence: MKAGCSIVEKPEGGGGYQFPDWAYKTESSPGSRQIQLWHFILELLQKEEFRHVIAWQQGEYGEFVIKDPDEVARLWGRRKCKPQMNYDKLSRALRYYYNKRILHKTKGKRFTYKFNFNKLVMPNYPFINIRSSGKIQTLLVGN
Put shortly:
as §1

A further test has as its target ETV6 (Homo sapiens, UniProt P41212 1-452). Put shortly:
as §1

Chain of ETV6 (P41212 whole entry): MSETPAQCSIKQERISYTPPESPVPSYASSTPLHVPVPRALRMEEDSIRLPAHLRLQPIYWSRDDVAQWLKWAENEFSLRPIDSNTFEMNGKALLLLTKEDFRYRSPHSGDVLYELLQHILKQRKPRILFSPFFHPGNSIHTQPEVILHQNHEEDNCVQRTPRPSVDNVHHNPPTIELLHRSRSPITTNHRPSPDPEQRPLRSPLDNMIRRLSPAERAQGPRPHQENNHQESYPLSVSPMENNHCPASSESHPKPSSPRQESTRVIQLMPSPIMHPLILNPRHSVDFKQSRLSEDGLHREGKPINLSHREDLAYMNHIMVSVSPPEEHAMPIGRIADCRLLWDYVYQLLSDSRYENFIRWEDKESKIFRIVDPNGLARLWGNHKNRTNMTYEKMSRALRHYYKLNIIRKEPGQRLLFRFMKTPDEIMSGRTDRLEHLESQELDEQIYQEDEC

For the sequence TCGATA, the binding signal is 1.24 fold enrichment (6-mer frequency, TF over GST control) with ERF; 1.13 fold enrichment (6-mer frequency, TF over GST control) in the test with ETV3L; 1.06 fold enrichment (6-mer frequency, TF over GST control) in the test with ETS2; 1.07 fold enrichment (6-mer frequency, TF over GST control) with SPDEF; 1.07 fold enrichment (6-mer frequency, TF over GST control) with ETV7; 1.11 fold enrichment (6-mer frequency, TF over GST control) in the test with ETV3. Further, the binding signal with ETV6 is 1.01 fold enrichment (6-mer frequency, TF over GST control).

On to CGCTTG, for which the binding signal in the test with ERF is 1.06 fold enrichment (6-mer frequency, TF over GST control); with ETV3L, 1.01 fold enrichment (6-mer frequency, TF over GST control); with ETS2, 1.22 fold enrichment (6-mer frequency, TF over GST control); in the test with SPDEF it was 1.09 fold enrichment (6-mer frequency, TF over GST control); in the test with ETV7, 1.01 fold enrichment (6-mer frequency, TF over GST control); with ETV3, 1.06 fold enrichment (6-mer frequency, TF over GST control). Moreover, the binding signal with ETV6 was 1.11 fold enrichment (6-mer frequency, TF over GST control).

GCACGA: the binding signal with ERF is 1.13 fold enrichment (6-mer frequency, TF over GST control); with ETV3L, 1 fold enrichment (6-mer frequency, TF over GST control); with ETS2 it was 1.03 fold enrichment (6-mer frequency, TF over GST control); with SPDEF, 1 fold enrichment (6-mer frequency, TF over GST control); in the test with ETV7, 1.19 fold enrichment (6-mer frequency, TF over GST control); with ETV3, 1.1 fold enrichment (6-mer frequency, TF over GST control). Also, in the test with ETV6, the binding signal was 1.06 fold enrichment (6-mer frequency, TF over GST control).

With GCACGC, the binding signal with ERF was 1.09 fold enrichment (6-mer frequency, TF over GST control); with ETV3L, 1.07 fold enrichment (6-mer frequency, TF over GST control); with ETS2, 1 fold enrichment (6-mer frequency, TF over GST control); in the test with SPDEF, 1.04 fold enrichment (6-mer frequency, TF over GST control); in the test with ETV7, 1.07 fold enrichment (6-mer frequency, TF over GST control); with ETV3, 1.14 fold enrichment (6-mer frequency, TF over GST control). In the test with ETV6, the binding signal was 1.07 fold enrichment (6-mer frequency, TF over GST control).

Turning to TTACGC, the binding signal with ERF is 1.15 fold enrichment (6-mer frequency, TF over GST control); with ETV3L, 1.05 fold enrichment (6-mer frequency, TF over GST control); with ETS2 it was 1.1 fold enrichment (6-mer frequency, TF over GST control); with SPDEF, 1.08 fold enrichment (6-mer frequency, TF over GST control); with ETV7, 1.02 fold enrichment (6-mer frequency, TF over GST control); in the test with ETV3 it was 1.16 fold enrichment (6-mer frequency, TF over GST control). Moreover, in the test with ETV6, the binding signal is 1.11 fold enrichment (6-mer frequency, TF over GST control).

In the case of CAATAG, the binding signal was 1.21 fold enrichment (6-mer frequency, TF over GST control) with ERF; 1.02 fold enrichment (6-mer frequency, TF over GST control) with ETV3L; 1.08 fold enrichment (6-mer frequency, TF over GST control) with ETS2; 1.08 fold enrichment (6-mer frequency, TF over GST control) in the test with SPDEF; 1.11 fold enrichment (6-mer frequency, TF over GST control) in the test with ETV7; 1.09 fold enrichment (6-mer frequency, TF over GST control) with ETV3. Also, the binding signal in the test with ETV6 was 1.12 fold enrichment (6-mer frequency, TF over GST control).

Take TGATCA: the binding signal was 1.15 fold enrichment (6-mer frequency, TF over GST control) with ERF; 1.07 fold enrichment (6-mer frequency, TF over GST control) with ETV3L; 1.06 fold enrichment (6-mer frequency, TF over GST control) with ETS2; 1.05 fold enrichment (6-mer frequency, TF over GST control) in the test with SPDEF; 1.14 fold enrichment (6-mer frequency, TF over GST control) with ETV7; 1.05 fold enrichment (6-mer frequency, TF over GST control) with ETV3.

On to GGCCTC, for which the binding signal in the test with ERF is 1.12 fold enrichment (6-mer frequency, TF over GST control); with ETV3L it was 1.12 fold enrichment (6-mer frequency, TF over GST control); with ETS2, 1.09 fold enrichment (6-mer frequency, TF over GST control); with SPDEF, 1.08 fold enrichment (6-mer frequency, TF over GST control); with ETV7 it was 1.05 fold enrichment (6-mer frequency, TF over GST control); in the test with ETV3 it was 1.1 fold enrichment (6-mer frequency, TF over GST control). The binding signal with ETV6 is 1.09 fold enrichment (6-mer frequency, TF over GST control).
